Tau ThT inhib: blocks human tau fibril formation measured by thioflavin T. P10636. recombinant tau K18 P301L, heparin-induced fibrillization, ThT fluorescence. Potency, µM (top dose mostly 57.4 µM), for the others: at the highest dose activity, negative = inhibition, hits mostly inhibitors. 2.1% of 270,000 active. AID 1460; note: potency is the fitted concentration of half-maximal effect; nearly all actives have a fitted effect of over 55% in size
Target sequence (P10636 561-689 P618L limits assumed): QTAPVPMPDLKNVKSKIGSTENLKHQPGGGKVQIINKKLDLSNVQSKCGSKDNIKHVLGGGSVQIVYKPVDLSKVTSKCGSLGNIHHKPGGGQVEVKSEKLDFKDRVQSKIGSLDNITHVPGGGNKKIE
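Heparin-induced (20 uM) aggregation of recombinant human K18 P301L tau, 15 uM unlabeled with 0.24 uM labeled, pH 7 acetate buffer, 6 hr at 37 C with compound. Fibrils quantified by 30 uM ThT fluorescence after 1 hr ambient incubation.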
Sfp inh: blocks B. subtilis Sfp PPTase activity; Potency, µM, for inactives: largest response in the series, negative = inhibition, actives largely listed as inhibitors; 3.5% of 310,000 active; Q9F4F7; Biochemical Sfp PPTase activity, qHTS; AID 1490;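 note: the enzyme is Sfp with the accession as filed and its product quenches rhodamine fluorescence; potency is the fitted concentration of half-maximal effect; 0% = enzyme reaction without inhibitor and -100% = no enzyme wells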
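Sfp 15 nM + cpd, 15 min RT; start w/ rhodamine-CoA 5 uM, BHQ-2-YbbR 12.5 uM (final); 50 mM Hepes pH 7.6, 10 mM MgCl2, 0.01% NP-40, 0.01% BSA; read 525/598 nm at 0 and 30 min.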
Coupling enz: coupling enzyme interference in Giardia aldolase counter-screen | coupling enzyme system counterscreen, AmpLite Red fluorescence | 0.67% of 290,000 active | activity change, negative = inhibition, % at 58.2 µM, hits read low; in the data active = activity change below about -30%
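Fluorescence at 525 nm excitation and 598 nm emission measured inhibition of the coupled detection system without aldolase. Compounds (at 57.5 uM final) were preincubated 10 min at room temperature with coupling enzyme reagent before a 20 min substrate/AmpLite Red step.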
Tau fluor cs: counter-screen for tau fibril formation inhibitors | tau K18 P301L (four-repeat tau fragment) Alexa594 fluorescence, heparin fibrillization | 0.93% of 280,000 active | Potency, µM (doses to about 57.7 µM), without a hit: at the highest dose activity change, negative = decrease | AID 1463; note: potency is the fitted concentration of half-maximal effect; nearly all actives have a fitted effect of over 55% in size
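Human K18 P301L tau (15 uM unlabeled plus 0.24 uM Alexa 594-labeled, final) in 100 mM sodium acetate pH 7 was mixed with compound and 20 uM heparin and incubated 6 hr at 37 C.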
Tau fibril FP: inhibitors of human tau fibril formation; 0.39% of 280,000 active; AID 1468; Potency, µM (titrated, usually from 57.7 µM), for the others: top-dose activity, negative = inhibition, most hits filed as inhibitors; K18 P301L tau heparin fibrillization, Alexa594 FP, 6 h; note: potency is the fitted concentration of half-maximal effect; nearly all actives have a fitted effect of over 55% in size
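Compound effects on tau fibrillization are measured by Alexa 594 fluorescence polarization (ex 555, em 632 nm). K18 P301L tau is used at 15 uM with 0.24 uM labeled tracer, and 20 uM heparin induces aggregation over 6 hr at 37 C.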
JMJD2E inh: JMJD2E (human) inhibition; B2RXH2; JMJD2E catalytic domain, FDH-coupled NADH fluorescence (FDH is formaldehyde dehydrogenase); Potency, µM (doses to about 57.1 µM), for inactives: top-dose activity change, negative = inhibition, most hits filed as inhibitors; 1.6% of 230,000 active; AID 2147; active = well fitted inhibition curve with a large enough effect, not every such curve was filed as active; inconclusive = small, poorly fitted or top-dose-only effect, or another doubt; inactive = no such curve, though single readings can be large or run the other way;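 note: potency is the fitted concentration of half-maximal effect; 0% = wells with enzyme and -100% = buffer wells without enzyme; nearly all actives have a fitted effect of over 50% in size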
Target sequence (B2RXH2 1-337 limits assumed): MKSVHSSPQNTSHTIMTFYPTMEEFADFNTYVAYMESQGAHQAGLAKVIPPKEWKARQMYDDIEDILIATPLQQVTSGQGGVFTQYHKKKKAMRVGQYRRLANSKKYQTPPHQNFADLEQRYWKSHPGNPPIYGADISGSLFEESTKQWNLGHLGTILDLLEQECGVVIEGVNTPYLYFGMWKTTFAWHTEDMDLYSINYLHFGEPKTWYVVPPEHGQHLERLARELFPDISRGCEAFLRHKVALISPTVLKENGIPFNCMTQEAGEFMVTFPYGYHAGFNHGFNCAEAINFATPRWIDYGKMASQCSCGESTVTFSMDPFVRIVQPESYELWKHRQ
An asterisk follows results filed as active; u = inconclusive; x = no result shown; ! = not active in a repeat; [ ] = another dose, or the depositor's remark. Compounds with a hit are over-represented: about 5.3% of the library has one in this group of screens. Unless noted, calls come from the whole dose curve; as a rule, active = well fitted curve in the direction sought with a large enough effect; inconclusive = small, poorly fitted or top-dose-only effect, or another doubt; inactive = no such curve, though single readings can be large; an effect the other way counts as inactive or inconclusive. Unless noted, % is set by controls: 0 for no effect and ±100 for the full control effect.

SMILES	Tau ThT inhib	Sfp inh	Coupling enz	Tau fluor cs	Tau fibril FP	JMJD2E inh
Cc1ccc(CNC(=O)CSc2c(C(C)C)cnc3c2c(=O)n(C)c(=O)n3C)cc1	1%	x	x	-4%	-4%	x
O=C(O)CC/C(=N\Nc1ccc(S(=O)(=O)N2CCCC2)cc1[N+](=O)[O-])c1cccs1	32µM*	1%	8	-17%	8%	0%
C=CCSc1nc2ccccc2n1C(=O)/C=C/c1cc(OC)c(OC)c(OC)c1	25µM*	-15%	7	-17%	22µM*	-7%
Oc1cccc(NC(=S)N=Nc2c(O)[nH]c3ccccc23)c1	10µM*	u	5	u	4%	u
CC(C)OCCCN1C(=O)c2[nH]nc(-c3ccccc3O)c2C1c1ccccc1F (stereo unspecified)	-1%	x	x	-23%	3%	x
CC(=O)Oc1ccc(N2C(=O)C3C4C=CC(CO)(O4)C3C2=O)cc1 (stereo unspecified)	-18%	16µM*	-2	-16%	-5%	-5%
S=c1[nH]nc(-c2cc(-c3ccccc3)n[nH]2)n1/N=C/C=C/c1ccco1	u	16µM*	-3	u	2%	u
CCN1C(=O)/C(=C/C2=Cc3ccccc3OC2C)SC1=S (stereo unspecified)	13µM*	10%	3	u	1%	4%
O=C1CCCCCN1Sc1ccccc1	14µM*	25µM*	-1	-13%	u	-9%
Cc1ccc(NC2=C/C(=N/S(=O)(=O)c3cccs3)c3ccccc3C2=O)cc1	u	-1%	-42*	8.9µM*[quencher]	-1%	3%
COc1ccc(-c2csc(N(CCCN(C)C)C(=O)c3ccc(Br)cc3)n2)cc1	x	35µM*	-1	x	x	x
O=C(O/N=C\c1ccc(N2CCOCC2)c([N+](=O)[O-])c1)c1ccccc1Cl	13µM*	12%	-3	u	12%	-9%
CC1=NOC(=O)/C1=C/c1ccc(-c2ccc(Cl)cc2)o1	18µM*	32µM*	1	u	-8%	u
CCOC(=O)c1sc(NC(=S)NC(=O)c2ccc(OC)cc2)nc1C	x	-21%	1	x	x	x
O=C(CCc1ccccc1O)N/N=C/c1ccc(Sc2cccc3cccnc23)o1	-10%	-13%	-11	14µM*[quencher]	u	-4%
O=[N+]([O-])c1ccccc1/C=C/c1ccc2ccccc2n1	x	-11%	4	x	x	x
COCCn1c(SCc2ccc(F)cc2)nc2c1c(=O)[nH]c(=O)n2C	x	45µM*	-4	x	x	x
CC(=O)N1CCc2c(sc(NC(=O)c3ccc([N+](=O)[O-])o3)c2C#N)C1	u	10µM*	-11	-19%	-10%	-8%
CC(C)(C)OC(=O)N1CCC(c2c(C(=O)NCCN3CCC(Cc4ccccc4)CC3)cnn2-c2cccc(Cl)c2)CC1	u	x	x	-10%	-7%	x
CCc1cccc(NC(=O)C2CCCN2S(=O)(=O)c2ccc3c(c2)n(C)c(=O)c(=O)n3C)c1 (stereo unspecified)	u	10%	4	-5%	-2%	-21%
CCc1ccc[n+](-c2[nH]c(=O)sc2/C=N/N=C(\[O-])CCn2c3ccccc3c3ccccc32)c1	16µM*	-24%	-2	u	4%	-27%
C/C(CS(=O)(=O)c1ccc(Cl)cc1)=N/NC(N)=S	-3%	79µM*	-2	-3%	1%	1%
CCCc1nc2oc3cc(OC)ccc3c(=O)c2c(=O)n1Cc1ccco1	u	32µM*	-2	1%	0%	-17%
COc1ccc(CNC(=O)CN2C(=O)c3cccnc3Oc3ccc(C)cc32)cc1	2%	x	x	1%	-7%	x
N=C(C[C@@H](O)COc1ccccc1-c1ccccc1)N1CCCCC1	-14%	-4%	0	-4%	0%	8%
SMILES	Tau ThT inhib	Sfp inh	Coupling enz	Tau fluor cs	Tau fibril FP	JMJD2E inh
Cn1ccnc1SCC(=O)Nc1sccc1C#N	u	79µM*	4	-12%	1%	5%
CCS(=O)(=O)c1ccc2oc(Nc3ccc(C(C)C)cc3)nc2c1	40µM*	18µM*	2	u	u	u
N#CC1=C(SCC(=O)Nc2ccc(C(=O)O)cc2)NC(=O)CC1c1ccco1 (stereo unspecified)	-12%	32µM*	5	-11%	-13%	6%
O=C(c1cnccn1)N1CCC2(CC1)CN(c1ncccn1)C2	x	21%	3	x	x	x
CCOc1ccc(/C=N/NC(=O)c2[nH]ncc2Br)c(O)c1	u	21%	-6	-19%	10%	u
CCOC(=O)c1c(-c2ccc(C)o2)csc1NC(=O)CN1CCOCC1	-26%	45µM*	-1	-15%	4%	2%
CC1(C)Cc2c(sc3nc[nH]c(=O)c23)CO1	4%	14%	0	2%	-4%	-2%
CC(=O)c1cccc(Nc2nn(-c3ccc(OC(F)(F)F)cc3)nc2C(C)=O)c1	-3%	x	x	-4%	9%	x
Cc1nn(-c2ccccc2)c2c1cc1c(=O)[nH]c(=O)nc-1n2-c1cccc(C(F)(F)F)c1	-8%	x	x	-9%	-9%	x
CCOc1ccc(N2C(=O)S/C(=C\c3ccc(O)c(OC)c3)C2=O)cc1	u	-9%	2	u	-4%	1%
c1cnc2c(c1)ccc1cccnc12	28µM*	2.5µM*	-66*!	-15%	u	25µM*
COc1cc(/C=C2\SC(=S)N(Nc3ccccc3)C2=O)ccc1O	11µM*	u	4	28µM*[quencher]	11%	8%
FC(F)(F)c1ccccc1-c1nccc(NCc2cccs2)n1	x	-11%	-4	x	x	x
CCn1c(C)nc2cc(C(=O)N/N=C/c3ccc(O)c(O)c3O)ccc21	3.2µM*	2.2µM*	-53*	u	7.9µM*	-3%
CC(C)(C)OC(=O)N1CCCC1C(=O)NC1COC2CC(n3cc(F)c(=O)[nH]c3=O)OC12 (stereo unspecified)	x	10%	5	x	x	x
COc1cccc(CNCc2ccc(OC)cc2OC)c1	x	-14%	1	x	x	x
Cc1ccc(C)n1-c1nnc(N2CCC(C(=O)Nc3ccccc3Br)CC2)s1	-19%	x	x	-12%	4%	x
COc1ccc(OC)c(CNC(=O)c2cc(=O)[nH]c3ccc(S(=O)(=O)N4CCCCC4C)cc23)c1 (stereo unspecified)	-2%	x	x	-29%	-3%	x

Screens from PubChem BioAssay.
